This is a sample that favours compounds with a hit; in the whole collection about 2.7% have one here.
12-LOX inh = Primary qHTS assay for inhibitors of human arachidonate 12S-lipoxygenase (ALOX12): Round 2 | Potency, µM (titrated, usually from 108 µM), without a hit: top-dose activity change, negative = inhibition, actives largely listed as inhibitors | AID 1671190, 2021 | 580,000 compounds, 1.1% hits | purified 12hLO, xylenol orange hydroperoxide absorbance; note: potency is the fitted concentration of half-maximal effect; % is set by controls: 0 for no effect and ±100 for the full control effect
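Hydroperoxide product was detected by ferrous iron/xylenol orange as the 573 to 405 nm absorbance ratio. Arachidonic acid at 40 uM (final) was turned over for 30 min at room temperature by 150 nM human 12hLO, pH 7.0 Hepes buffer, after 15 min compound preincubation.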
Nrf2 ARE act = qHTS of Nrf2 Activators. Potency, µM (series often up to 46.1 µM), inactives show at the highest dose activation, most hits filed as activators. AID 624171, 2012. AREc32 ARE-luciferase reporter (MCF7-derived line), luminescence, 24 h. 410,000 compounds, 0.31% hits; note: potency is the fitted concentration of half-maximal effect; % of control where 0% means no effect; nearly all actives have a fitted effect of over 65% in size
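Luciferase luminescence (Steady-Glo, 30 min at room temperature) served as the read-out of ARE activation in AREc32 cells treated with compounds for 24 hr at 37 deg C.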
Nrf2 block = Nrf2 qHTS screen for inhibitors; A549 ARE-Fluc reporter, luciferase luminescence, 18-24 h; Potency, µM (series often up to 46 µM), inactives show top-dose activity change, negative = inhibition, most hits filed as inhibitors; 360,000 compounds, 2.1% hits; note: potency is the fitted concentration of half-maximal effect; % is set by controls: 0 for no effect and ±100 for the full control effect; nearly all actives have a fitted effect of over 60% in size
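A549 ARE_Fluc cells (5000/well, 5% FBS OPTI-MEM) pre-incubated 2 h, then treated with compounds 18-24 h at 37C/5% CO2 in concentration-response. CellTiter-Fluor viability read first; BugLite luciferase luminescence after 15 min at room temperature gives Nrf2 activity.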
A549 viability = Nrf2 qHTS screen for inhibitors: counterscreen for cytotoxicity; A549 ARE-Fluc cells, CellTiter-Fluor viability, 18-24 h; Potency, µM (top dose mostly 46 µM), without a hit: at the top dose activity change, negative = cytotoxicity, most hits filed as inhibitors; 390,000 compounds, 0.16% hits; note: potency is the fitted concentration of half-maximal effect; % is set by controls: 0 for no effect and ±100 for the full control effect
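A549 ARE-Fluc cells in 5% FBS OPTI-MEM, 5000 cells/well, rested 2 h then exposed to compounds in concentration-response for 18-24 h at 37 °C. Viability by CellTiter-Fluor fluorescence (Ex 405/Em 525) after 30 min; luciferase luminescence (BugLite, 15 min, RT) read afterwards.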
mIDH1 inhibitor = qHTS for Inhibitors of mutant isocitrate dehydrogenase 1 (IDH1): qHTS; Isocitrate dehydrogenase [NADP] cytoplasmic (Homo sapiens), O75874; IDH1-R132H enzyme, NADPH consumption, diaphorase/resazurin fluorescence; Potency, µM (titrated, usually from 76.6 µM), without a hit: top-dose activity change, negative = inhibition, most hits filed as inhibitors; 390,000 compounds, 0.093% hits; AID 602179, 2012; note: potency is the fitted concentration of half-maximal effect; % is set by controls: 0 for no effect and ±100 for the full control effect; nearly all actives have a fitted effect of over 65% in size
Target sequence (O75874 whole entry R132H, stated change not applied): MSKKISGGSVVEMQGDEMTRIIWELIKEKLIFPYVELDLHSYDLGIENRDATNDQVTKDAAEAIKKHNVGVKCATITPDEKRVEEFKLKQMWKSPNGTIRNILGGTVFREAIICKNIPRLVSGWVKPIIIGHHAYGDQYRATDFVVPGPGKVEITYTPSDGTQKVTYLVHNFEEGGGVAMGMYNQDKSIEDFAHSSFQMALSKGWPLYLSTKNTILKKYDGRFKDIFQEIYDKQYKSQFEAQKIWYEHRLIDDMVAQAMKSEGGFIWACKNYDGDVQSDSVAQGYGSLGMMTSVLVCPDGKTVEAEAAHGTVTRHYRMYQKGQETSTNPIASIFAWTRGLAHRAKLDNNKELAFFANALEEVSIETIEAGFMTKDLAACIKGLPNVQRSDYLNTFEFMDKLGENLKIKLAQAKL
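IDH1-R132H (0.5 ug/mL) preincubated 30 min with compound, then NADPH (0.016 mM) and alpha-KG (2 mM) added; 80 min at RT, pH 7.5. Remaining NADPH coupled via diaphorase/resazurin to fluorescence (540/590 nm); concentration-response curves normalized to no-enzyme control.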
LDHA block = qHTS assay for inhibitors of human lactate dehydrogenase; L-lactate dehydrogenase A chain (Homo sapiens), P00338; purified LDHA, NADH/diaphorase-resazurin fluorescence; stronger effect = lower value; activity change, % (values are at about 110 or 230 µM); 480,000 compounds, 0.15% hits; in the data active = activity change below about -30%; inconclusive = mostly about -25% to -30%;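 note: plate controls were DMSO wells for no effect and wells without enzyme for full effect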
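Enzyme activity of human lactate dehydrogenase 5 (2 nM; 0.06 mM NADH, 0.2 mM pyruvate, 5 min, RT) is measured via a resazurin/diaphorase fluorescence readout of residual NADH.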
* = called active by the depositor; ! = not active in a repeat. Unless noted, calls come from the whole dose curve; as a rule, active = well fitted curve in the direction sought with a large enough effect; inconclusive = small, poorly fitted or top-dose-only effect, or another doubt; inactive = no such curve, though single readings can be large; an effect the other way counts as inactive or inconclusive.

`CCn1c(SCC(=O)N2CCc3ccccc32)nnc1-c1ccncc1` gave 12-LOX inh 0%, Nrf2 ARE act 0%, Nrf2 block 3%, A549 viability 0%, mIDH1 inhibitor 10% and LDHA block -39*.
`Cc1ccc(-c2ccc(/C=C/C(=O)c3ccc(Cl)cc3)o2)cc1Cl` gave 12-LOX inh inconclusive and LDHA block 7.
For Cc1cc(C)cc(-n2ncc3c2CCCC3NC(=O)C2(C(N)=O)CC2)c1 (stereo not given) the results were 12-LOX inh 105%, Nrf2 ARE act 3%, Nrf2 block inconclusive, A549 viability -1%, mIDH1 inhibitor 1% and LDHA block -5.
Nc1ccc(Sc2cnn(-c3ccccc3)c(=O)c2Cl)cc1 was read as 12-LOX inh -13%, Nrf2 ARE act 16µM*, Nrf2 block 4%, A549 viability -6%, mIDH1 inhibitor 9% and LDHA block -4.
`CC1=C(C(=O)OCc2ccc(C)cc2)C(c2cccc(F)c2F)CC(=O)N1` (stereo not given) gave 12-LOX inh -2%, Nrf2 ARE act 0%, Nrf2 block 23µM*, A549 viability -1%, mIDH1 inhibitor 0% and LDHA block -7.
`Cc1cccc(NC(=O)CSc2ncc(CO)n2CC(=O)NC2CC2)c1C` gave 12-LOX inh -2% and LDHA block -4.
`Cc1ccc(-c2cc(C(=O)NCCN(C)C)c3ccccc3n2)cc1C` gave 12-LOX inh inconclusive and LDHA block -17.
For COc1ccccc1OCC(=O)/C=C1/N(C)c2ccccc2C1(C)C the results were 12-LOX inh 1%, Nrf2 ARE act 0%, Nrf2 block inconclusive, A549 viability -8%, mIDH1 inhibitor 7% and LDHA block -1.
`COc1ccc(C(=O)NC(=O)CSc2ccccc2Cl)cc1` gave 12-LOX inh 45% and LDHA block 4.
`O=C1NC(=O)/C(=C/c2ccc(-c3cc(C(=O)O)ccc3Cl)o2)S1` gave 12-LOX inh inconclusive, Nrf2 ARE act 0%, Nrf2 block -3%, A549 viability -27%, mIDH1 inhibitor -8% and LDHA block -6.
For COc1ccc(-c2nc3ncccc3o2)cc1NC(=O)c1cccs1 the results were 12-LOX inh -8%, Nrf2 ARE act 2%, Nrf2 block -15%, A549 viability 0%, mIDH1 inhibitor -4% and LDHA block -6.
Cc1ccccc1Cn1nc(C)c(NC(=O)c2cc3nc(-c4ccco4)cc(C(F)(F)F)n3n2)c1C was read as 12-LOX inh 0%, Nrf2 ARE act 2%, Nrf2 block 21µM*, A549 viability -10%, mIDH1 inhibitor 0% and LDHA block 1.
Screening O=C(Cc1cccc2ccccc12)NCC(=O)N1CCN(Cc2cccc(C(F)(F)F)c2)CC1 returned 12-LOX inh -8%, Nrf2 ARE act 1%, Nrf2 block 21µM*, A549 viability -13%, mIDH1 inhibitor -1% and LDHA block 3.
For COc1ccccc1C(=O)NNC(=S)NC(=O)c1cc(OC)c(OC)c(OC)c1 the results were 12-LOX inh 40µM*, Nrf2 ARE act 0%, Nrf2 block inconclusive, A549 viability -12%, mIDH1 inhibitor 8% and LDHA block -5.
`CCSc1oc(-c2ccccc2)nc1S(=O)(=O)c1ccc(F)cc1` gave 12-LOX inh 10µM* and LDHA block 5.
`O=C1OCC(CO)(CO)N=C1NNc1cc(Cl)ccc1Cl` gave 12-LOX inh inconclusive, Nrf2 ARE act 0%, Nrf2 block 6%, A549 viability inconclusive, mIDH1 inhibitor 6% and LDHA block -7.
`Cc1ccc(S(=O)(=O)Nc2ccc3nc(C)sc3c2)cc1` gave Nrf2 ARE act 3%, Nrf2 block 15µM*, A549 viability -5%, mIDH1 inhibitor 6% and LDHA block 0.
For O=C(CCc1cccnc1)Nc1ccc(N2CCOCC2)cn1 the results were 12-LOX inh inconclusive and LDHA block -21.
Oc1c(I)cc(I)c2cccnc12 was read as 12-LOX inh 32µM*!, Nrf2 ARE act 4%, Nrf2 block inconclusive, A549 viability -7%, mIDH1 inhibitor 5% and LDHA block -5.
Cc1nc(NC(=O)C(C)Sc2nnc(-c3ccccc3F)n2C(C)C)sc1C (stereo not given) was read as 12-LOX inh -35% and LDHA block -5.
`COc1cccc(C(C)NC(=O)Nc2ccccc2Cl)c1` (stereo not given) gave 12-LOX inh inconclusive, Nrf2 ARE act -3%, Nrf2 block 10µM*, A549 viability 3%, mIDH1 inhibitor 6% and LDHA block -7.
O=C1CCCCC1Nc1ccc2ccccc2c1 (stereo not given) was read as 12-LOX inh inconclusive, Nrf2 ARE act 5%, Nrf2 block 18µM*, A549 viability inconclusive, mIDH1 inhibitor -8% and LDHA block 30.
`Cc1nc2cc(C(=O)Nc3cccc(N4CCCC4=O)c3)ccc2n1-c1ccccc1` gave 12-LOX inh 5% and LDHA block 1.
Screening CNC(=O)COC(=O)c1cc(-c2ccc(C)o2)nc2ccccc12 returned 12-LOX inh inconclusive and LDHA block -3.
For O=C(NNc1ccccc1C(F)(F)F)c1sccc1Br the results were 12-LOX inh 40µM*, Nrf2 ARE act 8%, Nrf2 block 18%, A549 viability 20%, mIDH1 inhibitor 4% and LDHA block 3.
COc1ccc(NC(=O)c2ccco2)cc1NC(=O)C(C)(C)Oc1ccc(Cl)cc1 was read as 12-LOX inh -13%, Nrf2 ARE act 10%, Nrf2 block 21µM*, A549 viability -23%, mIDH1 inhibitor 2% and LDHA block 3.
`CCOC(=O)c1ccc(N2C(=O)c3n[nH]c(C)c3C2c2ccc(C(C)(C)C)cc2)cc1` (stereo not given) gave 12-LOX inh -1%, Nrf2 ARE act -1%, Nrf2 block 5%, A549 viability 6%, mIDH1 inhibitor -8% and LDHA block -5.
Screening Oc1c(C=Nc2ccccc2)sc(=S)n1Cc1ccccc1 returned 12-LOX inh 8.9µM*, Nrf2 ARE act 7%, Nrf2 block inconclusive, A549 viability -19%, mIDH1 inhibitor 5% and LDHA block 0.
For Cc1ccc(NC(=O)C2CCN(S(=O)(=O)c3cccs3)CC2)cc1C the results were Nrf2 ARE act 3%, Nrf2 block 26µM*, A549 viability -22%, mIDH1 inhibitor 0% and LDHA block -2.
Screening CC(=NNC(=S)N1CCN(c2ccccn2)CC1)c1nccs1 returned Nrf2 ARE act 6%, Nrf2 block 13µM*, A549 viability -27%, mIDH1 inhibitor 4% and LDHA block -2.

Screening results as filed in PubChem BioAssay.
